Source: PubChem BioAssay (NCATS)
“And” between values parts separate entries of the source, which are not always exact repeats. Equal entries are not always repeated. The source made the active and inactive calls. Unless noted, the call rests on the fitted dose curve; in most records, active means well fitted curve in the direction sought with a large enough effect; inconclusive means small, poorly fitted or top-dose-only effect, or another doubt; inactive means no such curve, though single readings can be large; an effect the other way counts as inactive or inconclusive.

Assays:
[1] = Cell Viability - LYMP2-013 (AID 970); further: potency means the concentration at half of the fitted maximal effect; nearly all actives have a fitted effect of over 55% in size
Procedure, shortened: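 qHTS; 2500 lymphoblastoid cells/well; 5 hr 37 C settle; cpd 24 hr 37 C; CellTiter-Glo, 30 min RT; luminescence. AC50 = Hill fit.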

[2] = Cell Viability - LYMP2-015 (AID 971); further: potency means the concentration at half of the fitted maximal effect; nearly all actives have a fitted effect of over 55% in size
Procedure, shortened: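 Luminescent ATP read-out (CellTiter-Glo) served as the viability measure after lymphoblastoid cells were exposed to compounds for 24 hours at 37 C. Concentration-response data were fitted with the Hill equation to give AC50.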

[3] = Cell Viability - LYMP2-017 (AID 972); further: potency means the concentration at half of the fitted maximal effect; nearly all actives have a fitted effect of over 55% in size
Procedure, shortened: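 2500 cells/well, 5 h 37 C; cpd 24 h 37 C in complete medium; CellTiter-Glo, 30 min RT; luminescence (ATP). AC50 via Hill fit, qHTS.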

[4] = Cell Viability - LYMP2-019 (AID 973); further: potency means the concentration at half of the fitted maximal effect; nearly all actives have a fitted effect of over 55% in size
Procedure, shortened: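 Luminescent ATP read-out (CellTiter-Glo, 30 min room temperature) served as the viability measure after 24 hr treatment of lymphoblastoid cells at 37 C. Concentration-response data were fitted to the Hill equation for AC50.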

[5] = Cell Viability - LYMP2-021 (AID 974)
Procedure, shortened: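 Plate 2500 lymphoblastoid cells per well and incubate 5 hr at 37 C. Add compounds over a concentration range and incubate 24 hr at 37 C. Add CellTiter-Glo, wait 30 min at room temperature, read luminescence.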

[6] = Cell Viability - LYMP2-023 (AID 975)
Procedure, shortened: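 2500 cells/well, 5 hr 37 C; cpd 24 hr 37 C; CellTiter-Glo, 30 min RT; luminescence. qHTS conc-response, Hill fit -> AC50. Pos ctrl tetraoctylammonium bromide.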

[7] = Cell Viability - LYMP2-025 (AID 976); further: potency means the concentration at half of the fitted maximal effect
Procedure, shortened: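 Seed 2500 LYMP2-025 cells/well; 5 hr at 37 C; add compound; 24 hr at 37 C; add CellTiter-Glo; 30 min RT; read luminescence. AC50 from Hill-modelled concentration-response.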

[8] = Cell Viability - LYMP2-002 (AID 977);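 further: potency means the concentration at half of the fitted maximal effect; compound exposure lasted 24 h at 37 °C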
Procedure, shortened: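 Cytotoxicity is scored as concentration-dependent loss of cellular ATP in a human lymphoblastoid line after 24 hr compound treatment at 37 C. AC50 is obtained by modelling concentration-response data with the Hill equation.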

[9] = Cell Viability - LYMP2-006 (AID 978); further: potency means the concentration at half of the fitted maximal effect; nearly all actives have a fitted effect of over 60% in size
Procedure, shortened: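 Human lymphoblastoid cells (LYMP2-006), 2500/well in complete medium, were treated with compound for 24 hr at 37 C. Cellular ATP was read by CellTiter-Glo luminescence after 30 min, and AC50 values came from Hill-equation fits of concentration-response data.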

[10] = Cell Viability - LYMP2-007 (AID 979);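 further: potency means the concentration at half of the fitted maximal effect; cells exposed to compound for 24 h before reading; nearly all actives have a fitted effect of over 60% in size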
Procedure, shortened: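 Luminescent ATP signal (CellTiter-Glo) serves as the viability read-out after 24 hr compound treatment of lymphoblastoid cells in complete medium at 37 C. Concentration-response data were fitted to the Hill equation to give AC50 values.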

[11] = Cell Viability - LYMP2-008 (AID 980); further: potency means the concentration at half of the fitted maximal effect; nearly all actives have a fitted effect of over 60% in size
Procedure, shortened: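 qHTS, human lymphoblastoid line, 2500 cells/well; 5 hr preincubation, 24 hr compound, 37 C. CellTiter-Glo ATP luminescence. AC50 via Hill equation. Tetraoctylammonium bromide positive control.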

[12] = Cell Viability - LYMP2-012 (AID 982)
[13] = Cell Viability - LYMP2-014 (AID 983); further: potency means the concentration at half of the fitted maximal effect; nearly all actives have a fitted effect of over 50% in size
Procedure, shortened: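 Luminescent ATP signal (CellTiter-Glo, 30 min at room temperature) serves as the viability read-out after 24 hr compound exposure at 37 C. Cells were seeded at 2500 per well and settled 5 hr beforehand.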

[14] = Cell Viability - LYMP2-016 (AID 984)
Procedure, shortened: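 Human lymphoblastoid LYMP2-016 cells, 2500 per well, treated with compounds for 24 h at 37 C. Viability read as intracellular ATP by CellTiter-Glo luminescence after 30 min at room temperature; AC50 from Hill fits of concentration-response.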

[15] = Cell Viability - LYMP2-018 (AID 985); further: potency means the concentration at half of the fitted maximal effect; nearly all actives have a fitted effect of over 50% in size
Procedure, shortened: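 Luminescent ATP signal (CellTiter-Glo, read after 30 min at room temperature) reports viable cells after 24 hr compound treatment at 37 C. Concentration-response data were fitted to the standard Hill equation for AC50.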

[16] = Cell Viability - LYMP2-020 (AID 986)
Procedure, shortened: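 Luminescent ATP signal (CellTiter-Glo, 30 min at room temperature) is the read-out after 24 h compound treatment of lymphoblastoid cells at 37 C. AC50 values come from Hill-equation fits across concentrations.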

[17] = Cell Viability - LYMP2-022 (AID 987)
Procedure, shortened: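 qHTS: human lymphoblastoid cells 2500/well; 5 hr 37 C; cpd added; 24 hr 37 C; CellTiter-Glo, 30 min RT; luminescence. AC50 via Hill fit; tetraoctylammonium bromide positive ctrl.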

[18] = Cell Viability - LYMP2-024 (AID 988); further: potency means the concentration at half of the fitted maximal effect; nearly all actives have a fitted effect of over 60% in size
Procedure, shortened: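 Steps: seed 2500 cells/well, 5 hr 37 C; add compound, 24 hr 37 C; add CellTiter-Glo, 30 min room temperature; read luminescence. AC50 derived by Hill modelling of concentration-dependent ATP loss.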

[19] = Cell Viability - LYMP2-026 (AID 989); further: potency means the concentration at half of the fitted maximal effect; nearly all actives have a fitted effect of over 50% in size
Procedure, shortened: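 Luminescent ATP signal (CellTiter-Glo, 30 min room temperature) measures viable lymphoblastoid cells after 24 hr compound treatment at 37 C. Decreased ATP reflects acute toxicity; AC50 values come from Hill-equation modeling.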

[20] = Cell Viability - LYMP1-002 - Assay at 24 hr (AID 993); further: potency means the concentration at half of the fitted maximal effect
Procedure, shortened: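 Cells plated 2500/well, 5 hr 37 C; compounds added, 24 hr 37 C; CellTiter-Glo added, 30 min RT; luminescence read. Tetraoctylammonium bromide positive control. Hill-equation AC50.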

[21] = Cell Viability - LYMP1-002 - Assay at 40 hr (AID 994)
Procedure, shortened: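 Luminescent ATP signal served as the viability readout, with decreases taken as toxicity. Cells were treated with compounds across a concentration range for 40 hours at 37 C, and AC50 values came from standard Hill modeling.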

[22] = target: Estrogen receptor (Homo sapiens) (UniProt P03372); experiment: qHTS assay for small molecule antagonists of estrogen receptor alpha signaling (AID 588513; active means well fitted curve in the direction sought with a large enough effect in the signal ratio, with a control signal flat, not every such curve was filed as active; inconclusive means small, poorly fitted or top-dose-only effect, or effect the other way, or a change in a side signal; inactive means no such curve, though single readings can be large or run the other way; the % refers to the signal ratio; further: potency means the concentration at half of the fitted maximal effect)
Procedure, shortened: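 ER-alpha-UAS-bla GripTite HEK 293 cells in 2% charcoal/dextran-treated FBS medium; compounds titrated (1:2, duplicate), then stimulated with 0.5 nM 17-beta-estradiol for 18 h at 37C. CCF4 beta-lactamase fluorescence; Hill-fit IC50 and efficacy.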

[23] = target: Estrogen receptor (Homo sapiens) (UniProt P03372); experiment: qHTS assay for small molecule agonists of estrogen receptor alpha signaling (AID 588514; calls by dose curve;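 further: 0% = vehicle only and 100% = reference agonist; nearly all actives have a fitted effect of over 70% in size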)
Procedure, shortened: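 Cells were plated at 5000/well, incubated 4 hrs at 37 C, dosed with compound titration series, incubated 18 hrs at 37 C, loaded with CCF4 dye for 2 hrs at RT, then fluorescence was read.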

[24] = target: Glucocorticoid receptor (Homo sapiens) (UniProt P04150); experiment: qHTS assay for small molecule antagonists of glucocorticoid receptor signaling (AID 588533; active means well fitted inhibition curve with a large enough effect in the signal ratio, with a control signal flat, not every such curve was filed as active; inconclusive means small, poorly fitted or top-dose-only effect, or effect the other way, or a change in a side signal; the % refers to the signal ratio;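 further: cells stimulated with 2 nM dexamethasone as agonist; on the % scale 0 is the no-effect control and ±100 the full control effect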)
Procedure, shortened: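 Antagonist-mode qHTS: compound titrations added to GRE-bla HeLa cells, then dexamethasone 2 nM final; 18 h, 37 C. CCF4 FRET fluorescence normalized to dexamethasone and DMSO; IC50 from Hill fit.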

[25] = target: Peroxisome proliferator-activated receptor delta (Homo sapiens) (UniProt Q03181); experiment: qHTS assay for small molecule agonists of peroxisome proliferator-activated receptor delta signaling (AID 588534; calls by dose curve;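 further: 0% = DMSO basal wells and 100% = positive control agonist at 10 µM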)
Procedure, shortened: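 Fluorescence from CCF4 substrate cleavage by beta-lactamase reporter, read 2 hrs at RT, measured agonist activity. Compounds were tested with 18 hrs exposure at 37 C. Concentration-response data fitted to Hill equation.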

[26] = target: Peroxisome proliferator-activated receptor gamma (Homo sapiens) (UniProt P37231); experiment: qHTS assay for small molecule agonists of peroxisome proliferator-activated receptor gamma signaling (AID 588536; active means well fitted curve in the direction sought with a large enough effect in the signal ratio, with a control signal flat, not every such curve was filed as active; inconclusive means small, poorly fitted or top-dose-only effect, or effect the other way, or a change in a side signal; inactive means no such curve, though single readings can be large or run the other way; the % refers to the signal ratio;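 further: 0% = DMSO basal wells and 100% = rosiglitazone at 2 µM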)
Procedure, shortened: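 HEK293 UAS-bla reporter line, 1% charcoal/dextran FBS; titration, 16 h, 37 C; CCF4 loading 2 h RT; fluorescence 460/530 nm. Normalized to rosiglitazone 2 uM = 100%, DMSO = 0%.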

[27] = target: Vitamin D3 receptor (Homo sapiens) (UniProt P11473); experiment: qHTS assay for small molecule antagonists of vitamin D receptor signaling (AID 588541; calls by dose curve; further: potency means the concentration at half of the fitted maximal effect)
Procedure, shortened: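 Antagonist-mode beta-lactamase reporter assay: HEK293T VDR-UAS-bla cells were exposed to titrated compound alongside 1-alpha,25-dihydroxyvitamin D3 at 3 nM final for 16 h. Values were normalized to the 50 nM agonist control and DMSO basal, with IC50 and efficacy from Hill equation fits.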

[28] = target: Thyroid hormone receptor beta (Homo sapiens) (UniProt P10828); experiment: qHTS assay for small molecule agonists of thyroid hormone receptor beta signaling (AID 588545; calls by dose curve;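 further: 0% = DMSO only and 100% = 10 nM T3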)
Procedure, shortened: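 Stimulation of a TR-driven beta-lactamase reporter was quantified in GripTite HEK 293 cells. Compound series ran for 18 hrs; curves were normalized to T3 and DMSO controls and fitted to yield EC50.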

[29] = qHTS assay for small molecule agonists of the antioxidant response element (ARE) signaling pathway (AID 651741; active means well fitted activation curve with a large enough effect in the signal ratio; inconclusive means small, poorly fitted or top-dose-only effect, or effect the other way, or a change in a side signal; the % refers to the signal ratio; further: potency means the concentration at half of the fitted maximal effect)
Procedure, shortened: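 Quantitative HTS in HepG2 cells stably expressing an ARE-beta-lactamase reporter; 16 h compound exposure at 37 C, followed by 2 h room-temperature incubation with LiveBLAzer B/G FRET substrate and fluorescence measurement.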

[30] = qHTS assay for small molecule activators of the p53 signaling pathway (AID 651743; active means well fitted activation curve with a large enough effect in the signal ratio, not every such curve was filed as active; inconclusive means small, poorly fitted or top-dose-only effect, or a change in a side signal; the % refers to the signal ratio; further: series mostly up to about 92 µM; % of control where 0% means no effect); settings: HCT-116 p53RE-bla, beta-lactamase FRET ratio, 16 h; activation: stronger effect = higher value
Procedure, shortened: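 Read-out is fluorescence intensity from the LiveBLAzer B/G FRET substrate, added for 2 hours at room temperature after HCT-116 p53RE-bla cells had been incubated with compounds for 16 hours at 37 C.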

[31] = qHTS assay for small molecule activators of the nuclear factor-kappa B (NF-kB) signaling pathway (AID 651749; active means well fitted activation curve with a large enough effect in the signal ratio; inconclusive means small, poorly fitted or top-dose-only effect, or a change in a side signal; the % refers to the signal ratio; further: series mostly up to about 77 µM; % of control where 0% means no effect); settings: NF-kB-bla ME-180 cells, beta-lactamase FRET ratio, 16 h; activation: stronger effect = higher value
Procedure, shortened: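 Readout: beta-lactamase reporter driven by an NF-kB response element, detected fluorescently as loss of FRET. Cells were the ME-180 line, treated 16 hr at 37C with pin-transferred compound.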

[32] = qHTS assay for small molecule disruptors of the mitochondrial membrane potential - 5 hr assay (AID 651755; calls by dose curve; further: on the % scale 0 is the no-effect control and ±100 the full control effect; nearly all actives have a fitted effect of over 40% in size)
Procedure, shortened: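 HepG2, 2,000 cells/well, overnight attach; cpd or DMSO 5 hr, 37C/5% CO2; Mito-MPS 30 min 37C; fluor 490/535 + 540/590 nm.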

[33] = target: Tumor necrosis factor (Homo sapiens) (UniProt P01375); experiment: qHTS assay to identify small molecules that stimulate Tumor Necrosis Factor-alpha (TNF-alpha) secretion (AID 651757; active means well fitted curve in the direction sought with a large enough effect in the signal ratio; inconclusive means small, poorly fitted or top-dose-only effect, or a change in a side signal; inactive means no such curve, though single readings can be large or run the other way; the % refers to the signal ratio; further: 0% is about no effect)
Procedure, shortened: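 Read-out is HTRF, a TR-FRET sandwich of cryptate- and XL665-labeled anti-TNF-alpha antibodies detecting cytokine secreted by THP-1 cells. Cells had been incubated with test compounds at 37 C for 17 hrs beforehand.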

[34] = qHTS assay for environmental chemicals that activate the Aryl hydrocarbon Receptor (AhR) signaling pathway (AID 651777); settings: 1A2-DRE human hepatoma cells, luciferase, 24 h; activation: stronger effect = higher value; further: % of control where 0% means no effect; nearly all actives have a fitted effect of over 15% in size
Procedure, shortened: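 Quantitative HTS in stably transfected human liver-derived cells whose luciferase gene sits downstream of the CYP1A2 promoter and dioxin response element. After 24 hr exposure at 37 C, One-Glo luminescence was measured.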

[35] = target: Peroxisome proliferator-activated receptor alpha (Homo sapiens) (UniProt Q07869); experiment: qHTS assay for small molecule agonists of the peroxisome proliferator-activated receptor alpha (PPARalpha) signaling pathway (AID 651778); settings: PathHunter PPARalpha complementation, chemiluminescence, 6 h; max response: stronger effect = higher value; further: % of control where 0% means no effect
Procedure, shortened: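 Chemiluminescence from complemented enzyme reported PPARalpha activation in cells after 6 hr of compound treatment at 37 C. The detection reagent was incubated for 60 min at room temperature, and compounds were scored as agonists.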

[36] = target: Nuclear receptor ROR-gamma (Homo sapiens) (UniProt P51449); experiment: qHTS assay for small molecule antagonists of the retinoid-related orphan receptor gamma (ROR-gamma) signaling pathway (AID 651802)
Procedure, shortened: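 CHO, TET-inducible ROR + RORE-LUC reporter, 1536-well qHTS. Compound pinned, doxycycline added, 16hr 37C/5% CO2. ONE-Glo, 30 min RT, luminescence; signal drop scored as antagonism.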

[37] = qHTS assay for small molecule agonists of the antioxidant response element (ARE) signaling pathway measured by Nrf2-dependant transcriptional activity - cell viability counter screen (AID 720653; active means well fitted curve in the direction sought with a large enough effect in the repeat runs; inconclusive means weak or mixed curves; inactive means no such curve, though single readings can be large; an effect the other way counts as inactive or inconclusive; further: potency means the concentration at half of the fitted maximal effect); settings: ARE-bla HepG2 viability, CellTiter-Glo ATP luminescence, 16 h; max response: stronger effect = lower value
Procedure, shortened: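 Cytotoxicity counter screen: intracellular ATP quantified by CellTiter-Glo luminescence in the same ARE-bla HepG2 plates, after 16 h compound exposure and a 2 h beta-lactamase substrate step.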

[38] = qHTS assay for cell viability of the p53RE-bla HCT-116 cell line (AID 743292)
Procedure, shortened: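 Viability of compound-treated p53RE-bla HCT-116 cells is taken from ATP-dependent luciferase luminescence. Treatment lasts 16 h at 37 C after a 5 h settling period; detection follows 30 min at room temperature.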

Sequence of Estrogen receptor (Homo sapiens) (P03372 whole entry, looked up): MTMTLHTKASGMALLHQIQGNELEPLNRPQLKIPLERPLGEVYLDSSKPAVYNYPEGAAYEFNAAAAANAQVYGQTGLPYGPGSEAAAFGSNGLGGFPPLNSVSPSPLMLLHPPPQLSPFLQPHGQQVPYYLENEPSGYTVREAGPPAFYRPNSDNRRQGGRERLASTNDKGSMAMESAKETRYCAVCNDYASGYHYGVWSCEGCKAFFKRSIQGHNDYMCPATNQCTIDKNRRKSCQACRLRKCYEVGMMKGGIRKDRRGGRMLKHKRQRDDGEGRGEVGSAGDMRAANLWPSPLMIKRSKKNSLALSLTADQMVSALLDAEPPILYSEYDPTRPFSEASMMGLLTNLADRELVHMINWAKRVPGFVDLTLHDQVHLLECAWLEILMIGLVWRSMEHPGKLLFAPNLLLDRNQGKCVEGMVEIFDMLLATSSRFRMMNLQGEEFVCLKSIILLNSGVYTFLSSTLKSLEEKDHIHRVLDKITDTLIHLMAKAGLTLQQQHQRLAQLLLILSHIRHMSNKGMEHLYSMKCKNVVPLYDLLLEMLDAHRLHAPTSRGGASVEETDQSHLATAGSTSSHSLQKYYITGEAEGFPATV
Sequence of Peroxisome proliferator-activated receptor alpha (Homo sapiens) (Q07869 whole entry, looked up): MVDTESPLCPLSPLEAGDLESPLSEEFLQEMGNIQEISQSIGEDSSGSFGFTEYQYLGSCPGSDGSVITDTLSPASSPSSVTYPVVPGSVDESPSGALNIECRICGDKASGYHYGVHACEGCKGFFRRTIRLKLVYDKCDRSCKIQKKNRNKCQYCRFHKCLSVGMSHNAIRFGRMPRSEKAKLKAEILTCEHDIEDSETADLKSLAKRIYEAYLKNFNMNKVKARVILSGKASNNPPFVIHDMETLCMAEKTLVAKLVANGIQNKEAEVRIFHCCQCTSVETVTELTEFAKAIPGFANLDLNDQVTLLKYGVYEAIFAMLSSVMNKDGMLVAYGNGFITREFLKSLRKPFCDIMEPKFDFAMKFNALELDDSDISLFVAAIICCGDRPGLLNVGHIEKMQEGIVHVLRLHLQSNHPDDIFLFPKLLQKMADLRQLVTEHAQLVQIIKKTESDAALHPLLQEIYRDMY
Sequence of Thyroid hormone receptor beta (Homo sapiens) (P10828 whole entry, looked up): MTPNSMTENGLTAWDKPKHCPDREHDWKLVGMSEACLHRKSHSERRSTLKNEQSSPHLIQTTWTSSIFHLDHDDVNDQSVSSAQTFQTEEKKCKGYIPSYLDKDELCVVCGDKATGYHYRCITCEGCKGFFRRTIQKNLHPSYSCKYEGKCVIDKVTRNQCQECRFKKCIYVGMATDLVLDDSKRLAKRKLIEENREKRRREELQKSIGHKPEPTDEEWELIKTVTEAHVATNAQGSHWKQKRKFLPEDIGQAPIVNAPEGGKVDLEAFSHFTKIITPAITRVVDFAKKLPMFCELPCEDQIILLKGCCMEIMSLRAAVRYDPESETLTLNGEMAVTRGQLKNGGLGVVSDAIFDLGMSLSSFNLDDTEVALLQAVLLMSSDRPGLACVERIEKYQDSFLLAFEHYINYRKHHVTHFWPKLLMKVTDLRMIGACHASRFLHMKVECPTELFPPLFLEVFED
Sequence of Nuclear receptor ROR-gamma (Homo sapiens) (P51449 whole entry, looked up): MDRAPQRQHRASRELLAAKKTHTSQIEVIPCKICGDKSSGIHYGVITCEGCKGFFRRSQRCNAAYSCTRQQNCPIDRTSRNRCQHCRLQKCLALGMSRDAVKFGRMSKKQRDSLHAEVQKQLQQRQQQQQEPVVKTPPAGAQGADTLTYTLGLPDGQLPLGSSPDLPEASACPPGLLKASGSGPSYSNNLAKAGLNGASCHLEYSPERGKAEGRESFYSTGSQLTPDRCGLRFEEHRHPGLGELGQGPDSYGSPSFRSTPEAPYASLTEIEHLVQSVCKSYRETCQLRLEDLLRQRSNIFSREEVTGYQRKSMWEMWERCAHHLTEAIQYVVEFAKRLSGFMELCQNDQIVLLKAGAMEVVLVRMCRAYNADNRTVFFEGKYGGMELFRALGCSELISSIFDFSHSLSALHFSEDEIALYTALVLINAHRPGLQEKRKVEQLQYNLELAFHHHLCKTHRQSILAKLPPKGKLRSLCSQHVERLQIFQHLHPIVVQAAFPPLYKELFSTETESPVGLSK
Sequence of Tumor necrosis factor (Homo sapiens) (P01375 whole entry, looked up): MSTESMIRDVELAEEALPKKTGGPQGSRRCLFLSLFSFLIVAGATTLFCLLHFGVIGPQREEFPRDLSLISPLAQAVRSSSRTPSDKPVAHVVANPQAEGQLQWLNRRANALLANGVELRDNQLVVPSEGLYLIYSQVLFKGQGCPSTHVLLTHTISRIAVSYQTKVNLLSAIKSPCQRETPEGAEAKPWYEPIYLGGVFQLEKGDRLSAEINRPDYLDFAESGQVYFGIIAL
Sequence of Peroxisome proliferator-activated receptor gamma (Homo sapiens) (P37231 whole entry, looked up): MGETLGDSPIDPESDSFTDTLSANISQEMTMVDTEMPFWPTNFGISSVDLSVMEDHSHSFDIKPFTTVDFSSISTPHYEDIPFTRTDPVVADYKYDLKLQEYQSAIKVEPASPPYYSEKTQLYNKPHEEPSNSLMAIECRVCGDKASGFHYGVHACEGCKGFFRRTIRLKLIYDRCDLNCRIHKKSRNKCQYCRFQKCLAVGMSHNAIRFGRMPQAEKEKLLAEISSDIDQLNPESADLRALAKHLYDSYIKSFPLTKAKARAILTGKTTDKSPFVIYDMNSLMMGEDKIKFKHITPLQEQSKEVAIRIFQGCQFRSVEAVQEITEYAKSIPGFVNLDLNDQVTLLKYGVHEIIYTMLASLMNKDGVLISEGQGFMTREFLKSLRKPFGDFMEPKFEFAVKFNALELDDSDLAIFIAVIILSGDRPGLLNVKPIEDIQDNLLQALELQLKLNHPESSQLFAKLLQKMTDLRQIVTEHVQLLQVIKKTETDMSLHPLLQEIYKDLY
Sequence of Vitamin D3 receptor (Homo sapiens) (P11473 whole entry, looked up): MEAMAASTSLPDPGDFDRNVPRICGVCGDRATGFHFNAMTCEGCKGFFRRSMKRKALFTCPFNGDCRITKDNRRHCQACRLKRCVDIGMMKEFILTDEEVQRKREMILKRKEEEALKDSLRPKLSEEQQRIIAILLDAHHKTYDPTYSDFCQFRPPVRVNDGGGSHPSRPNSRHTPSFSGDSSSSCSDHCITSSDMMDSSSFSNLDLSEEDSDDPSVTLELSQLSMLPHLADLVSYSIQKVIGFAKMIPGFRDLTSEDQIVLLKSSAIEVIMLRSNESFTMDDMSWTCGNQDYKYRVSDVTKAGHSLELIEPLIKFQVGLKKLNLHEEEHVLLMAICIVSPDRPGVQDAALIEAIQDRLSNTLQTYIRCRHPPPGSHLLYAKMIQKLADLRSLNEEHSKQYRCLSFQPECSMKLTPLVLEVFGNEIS
Sequence of Peroxisome proliferator-activated receptor delta (Homo sapiens) (Q03181 whole entry, looked up): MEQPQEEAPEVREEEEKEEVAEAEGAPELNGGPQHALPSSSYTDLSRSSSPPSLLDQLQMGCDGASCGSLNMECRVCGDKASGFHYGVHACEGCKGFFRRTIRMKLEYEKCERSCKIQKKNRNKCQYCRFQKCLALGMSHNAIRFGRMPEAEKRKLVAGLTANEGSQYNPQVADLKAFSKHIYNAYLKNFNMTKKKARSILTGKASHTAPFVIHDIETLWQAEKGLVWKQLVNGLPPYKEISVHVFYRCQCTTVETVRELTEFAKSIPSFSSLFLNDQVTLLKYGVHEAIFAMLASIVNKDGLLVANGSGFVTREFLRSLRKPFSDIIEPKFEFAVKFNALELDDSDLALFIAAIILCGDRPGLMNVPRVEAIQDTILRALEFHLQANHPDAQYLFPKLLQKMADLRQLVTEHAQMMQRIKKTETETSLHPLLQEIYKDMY
Sequence of Glucocorticoid receptor (Homo sapiens) (P04150 whole entry, looked up): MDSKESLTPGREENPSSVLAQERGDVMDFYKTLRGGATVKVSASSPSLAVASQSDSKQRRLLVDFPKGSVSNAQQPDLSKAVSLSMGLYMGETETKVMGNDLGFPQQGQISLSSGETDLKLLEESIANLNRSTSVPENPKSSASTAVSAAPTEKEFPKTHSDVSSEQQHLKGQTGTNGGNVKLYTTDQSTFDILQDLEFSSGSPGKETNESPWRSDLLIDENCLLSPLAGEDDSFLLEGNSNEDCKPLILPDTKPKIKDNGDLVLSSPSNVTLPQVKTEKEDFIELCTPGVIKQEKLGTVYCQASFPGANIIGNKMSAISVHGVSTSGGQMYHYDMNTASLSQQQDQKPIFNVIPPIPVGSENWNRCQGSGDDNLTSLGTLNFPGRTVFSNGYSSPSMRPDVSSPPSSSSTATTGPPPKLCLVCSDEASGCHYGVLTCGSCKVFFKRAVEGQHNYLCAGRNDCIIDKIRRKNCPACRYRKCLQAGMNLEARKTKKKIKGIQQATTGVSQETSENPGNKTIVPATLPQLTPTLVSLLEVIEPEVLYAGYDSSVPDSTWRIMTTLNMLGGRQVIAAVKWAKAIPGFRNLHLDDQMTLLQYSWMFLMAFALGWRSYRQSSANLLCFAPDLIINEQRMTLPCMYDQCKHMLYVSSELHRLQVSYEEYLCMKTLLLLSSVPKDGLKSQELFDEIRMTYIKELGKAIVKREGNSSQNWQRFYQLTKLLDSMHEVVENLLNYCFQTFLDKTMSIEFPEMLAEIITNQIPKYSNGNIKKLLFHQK

CCCCCCCCn1sccc1=O
inactive: Potency [23] | Potency [24] | outcome [25] | Potency [26] | Potency [28] | activation [30] -5.11% | activation [31] -0.619% and -1.03% | Potency [32] | Potency [33] | activation [34] 1.42% and -3.52% | max response [35] -5.93% and -2.13% | Potency [38]
active: Potency [1] 15.8 µM | Potency [2] 3.16 µM | Potency [3] 3.98 µM | Potency [4] 3.98 µM | Potency [5] 3.98 µM | Potency [6] 6.31 µM | Potency [7] 6.31 µM | Potency [8] 6.31 µM | Potency [9] 7.94 µM | Potency [10] 2.51 µM | Potency [11] 7.94 µM | Potency [12] 3.98 µM | Potency [13] 10 µM | Potency [14] 6.31 µM | Potency [15] 5.01 µM | Potency [16] 3.98 µM | Potency [17] 2.51 µM | Potency [18] 2.51 µM | Potency [19] 3.98 µM | Potency [20] 12.6 µM | Potency [21] 15.8 µM | Potency [22] 14.1 µM [inconclusive] | Potency [27] 22.4 µM | Potency [29] 66.8 µM and 54.5 µM | Potency [36] 11.9 µM | Potency [37] 50.1 µM
